# The panel holds about 83,000 compounds, 20% with a hit somewhere; the sample as a whole holds those more often.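 The endpoint reported here, percent growth, reads 100 for growth as untreated, 0 for no net growth and -100 for all cells dead.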 Unmarked numbers belong to inactive results. The source made the active and inactive calls. The calls were made as follows: active = growth percent below 10; inactive = the rest.
# Tested on: HCT-15 colon
# Assay: NCI-60 one-dose screen, 48 h (100 = growth as untreated, 0 = no growth, -100 = all killed)
# Details: 10 µM unless noted
row,SMILES,growth
1,COc1ccc(C=Nc2c(C(=O)Nc3cccc(Cl)c3C)sc3nc(C)c(C(=O)/C=C/c4ccc(OC)cc4)cc23)cc1,19.6%
2,CCOC(=O)CNC1=C(Cl)C(=O)N(Cc2ccc(Cl)cc2)C1=O,110%
3,COc1ccc(/C=C(\C(=O)NCc2cccnc2)S(=O)(=O)c2ccccc2)cc1OC,28.3%
4,COc1cc2c(c(OC)c1OC)CCC(c1cccc(C(=O)Nc3ccc(Br)cc3)c1)O2 (stereo not given),61%
5,Nc1cc(-c2ccc(Cl)cc2)nn1-c1nnc(/C=C/c2ccco2)c(=O)[nH]1,38.1%
6,N#C/C(=C\c1ccc(-c2cccc(Cl)c2)o1)C(=O)Nc1ncc(Cc2ccc(Cl)cc2)s1,57.6%
7,CCOC(=O)c1c(C)nc2c(c1N)C(=O)C(=O)N2Cc1ccc(OC)cc1,22.7%
8,c1csc(-c2cn3nc(-c4c[nH]c5ccccc45)sc3n2)c1,21.6%
9,FC(F)(F)c1[nH]ncc1-c1nc2ccc3[nH]ncc3c2c2c1CCCC2,12.7%
10,COc1cc(-c2nccc3[nH]c(-c4cccc5[nH]ccc45)nc23)cc(OC)c1OC,17.6%
11,COc1ccc2[nH]cc(-c3nonc3-c3c[nH]c4ccc(Br)cc34)c2c1,19.9%
12,CC(=O)c1c(Nc2cccc(F)c2)[nH]c2c(Cl)cc(Cl)c(Cl)c2c1=O,8.24% (active)
13,CCOC(=O)NC(=S)n1oc(=O)c2ccccc21,103%
14,O=S(Nc1ccccc1)c1ccc(Cl)cc1 (stereo not given),109%
15,Nc1c(Br)cc2c(c1Br)Cc1cc([N+](=O)[O-])ccc1-2,104%
16,CCCN(CCSSCCNc1nc(N(C)O)nc(N(C)O)n1)c1nc(N(C)O)nc(N(C)O)n1,69.3%
17,COC(=O)c1sccc1-c1cc(O)c(C(=O)Nc2ccccc2)s1,97.7%
18,N#Cc1c(-c2ccc(Cl)cc2)nc(NN=Cc2ccc[nH]2)nc1N1CCOCC1,78.9%
19,Clc1ccc(-c2nc(C(Cl)Cl)nc3cc(-c4ccccc4)nn23)cc1,8.19% (active)
20,C/C(=N\Nc1ccccc1)c1ccc(NC2=CC(=O)c3ccccc3C2=O)cc1,31.9%

row,SMILES,growth
1,COc1ccc(/C=C(/C(=O)N2CCNCC2)c2cc(OC)c(OC)c(OC)c2)cc1O,96.6%
2,CCN(CC)CCCC(Cc1ccccc1)Nc1c2ccc(Cl)cc2nc2ccc(OC)cc12 (stereo not given),2.58% (active)
3,Fc1ccc2[nH]cc(-c3nc(-c4c[nH]c5c(Cl)nccc45)cs3)c2c1,-39.6% (active)
4,Fc1ccc(/C=C/[C@@H]2C[C@@H](F)CCO2)cc1,93.7%
5,Cc1ccccc1N1CCN(C(=S)c2ccccc2)CC1,98.8%
6,N#Cc1ccc(/C=C/c2cn(-c3ccccc3)nc2-c2cccc([N+](=O)[O-])c2)cc1,65.4%
7,Cc1[nH]c(C(=O)Nc2ccccc2OC2CCN(CCN3CCOCC3)CC2)c(Cl)c1Cl,83.6%
8,COc1ccc(C(O)c2cc3c(N)c(C(=O)Nc4cccc5ccccc45)sc3nc2C)cc1 (stereo not given),6.45% (active)
9,Cc1ccc(C(=O)c2ccc(CC(=O)N/N=C/c3cccc(O)c3O)n2C)cc1,15.7%
10,CCC(C)(C)c1ccc(Nc2ccc(Nc3ccc(C(C)(C)CC)cc3)cc2)cc1,91.2%
11,O=C(Nc1ccc(Nc2ccncc2)cc1)c1ccc(Nc2ccnc3ccc([N+](=O)[O-])cc23)cc1,99.3%
12,CCCCNC(=O)c1ccc2c(c1)nc(-c1ccccc1)n2C1CCCCC1,72.5%
13,Cc1ccc(NC(=O)c2cc3ccccc3cc2O)c(C)c1,77.4%
14,CCOC(=O)C(CCN(C)C)c1ccccc1 (stereo not given),105%
15,CC(O)Cc1c[nH]c(=O)[nH]c1=O (stereo not given),97.8%
16,COCCn1cc(-c2nc(-c3c[nH]c4ncccc34)cs2)c2ccccc21,20.3%
17,CC1SC(c2ccccc2O)N(NC(=O)CCC(=O)c2nc3ncccc3[nH]2)C1=O (stereo not given),103%
18,COC12C=C/C(=C(/C(=O)OCCSc3ccnn3C)C(=O)CCCCCCCCC3(OC)C=C/C(=C(/C(=O)OCCSc4ccnn4C)C(=O)CCCCCCCC1)O3)O2,-19.5% (active)
19,COC1C(O)CC(OC2CC(OC3CC(O[C@@H]4C(=O)c5c(cc6cc(OC7CC(OC8CC(O)C(O)C(C)O8)C(O)C(C)O7)c(C)c(O)c6c5O)CC4[C@H](OC)[C@@H](O)C(C)=O)OC(C)C3O)OC(C)C2O)OC1C (stereo not given in full),28%
20,CNC(=O)c1cc(Oc2ccc3c(c2)sc2nc(-c4ccc(NC(=O)[C@@H](NC(=O)OC)C(C)C)cc4)cn23)ccn1,73.2%

# Source: PubChem BioAssay (NCI)
